Test results taken from ChEMBL document CHEMBL4513216, “Probing the Open Global Health Chemical Diversity Library for Multistage-Active Starting Points for Next-Generation Antimalarials” (ACS Infect Dis, 2020).
In all, about 69,000 compounds went through this assay and about 8,600 (12%) showed an effect of 50% or more. The entries come from a sample that favours strong results as a whole.

System: Plasmodium berghei
Test: Screen against P. berghei liver stage (PbLuc), transformed with Luciferase, at 10uM
Type: functional, HepG2
Settings: tested at 10 uM

Row | Structure (SMILES) | INHIBITION [%]
1 | O=C(NC[C@]12COC[C@H]1CN(Cc1nccs1)C2)c1ccccc1 | 23.7
2 | O=C1CN([C@@H]2CC[C@@H](NS(=O)(=O)c3ccccc3)[C@H]2O)CCN1 | 4.5
3 | CCn1c(N)nc2cc(C(=O)NCCNc3ncccc3C)cnc21 | -87.1
4 | Cc1noc(C2CCN(C(=O)C3CCCO3)CC2)n1 (stereo unspecified) | 35.6
5 | CC(C)Cc1cc(NC(=O)c2ccc3[nH]nnc3c2)n(C)n1 | 1.45
6 | CC(=O)Nc1nc(CN2CCn3c(nnc3C(C)C)C2)cs1 | -24.3
7 | COc1ccc(C(O)CNC(=O)NCCc2csc(C)n2)cc1 (stereo unspecified) | 44.1
8 | COc1ccccc1C(=O)NCCCN1CCCC1C(=O)N(C)C (stereo unspecified) | -1.85
9 | CC(C)(CNc1ccc(C#N)c(C(F)(F)F)c1)C(N)=O | -21
10 | C/C=C(\C)CN1C[C@@H](NC(=O)c2ccc(O)c(Cl)c2)C[C@H]1C(=O)NCC | 22.4
11 | COc1cnc(N2CC(N3CCOCC3)C2)nc1-c1ccnn1C | 41
12 | CCS(=O)(=O)N1CCCCC1c1nc(C(C)C)no1 (stereo unspecified) | 57.3
13 | COCc1ncc(CN(Cc2ccco2)C(C)C(C)C)cn1 (stereo unspecified) | 20.9
14 | O=C1CC2(CCCCN2C(=O)c2ccsc2)CN1CC1CC1 (stereo unspecified) | 37.4
15 | CC(C)CN1C[C@H]2CCN(c3ncccn3)CC[C@H]2S1(=O)=O | -14.9
16 | O=C(CO)N1CCC(c2cncc(-c3cccc(Cl)c3)n2)CC1 | 46.6
17 | O=C(c1cccc(-c2ncc[nH]2)c1)N1CCC(N2CCCC(O)C2)CC1 (stereo unspecified) | 57.2
18 | CC(NC1CCSCC1)c1ccccc1-n1cccn1 (stereo unspecified) | -4.12
19 | O=C1NCc2ccccc2CC12CCCN(CCCc1ccccc1)C2 (stereo unspecified) | 27.5
20 | c1cnc(N2CCC3(CCN(CC4CCCC4)CC3)C2)nc1 | 28.4
21 | O=c1cc(CN(Cc2ccco2)C2CC2)nc2ccc(Br)cn12 | 9.65
22 | COc1ncccc1CN1Cc2nccn2CC(Cn2cccn2)C1 (stereo unspecified) | 24.9
23 | CCc1ccc(O)c(C(=O)NC2CCN(S(=O)(=O)CC)CC2)c1 | 44.2

Row | Structure (SMILES) | INHIBITION [%]
24 | Cc1cc(C(=O)NCCN2CCN(S(C)(=O)=O)CC2)no1 | 10.3
25 | Cc1cccn2c(CNC(C)CO)cnc12 (stereo unspecified) | 24.7
26 | Cn1nnc2c1C(COCC1CC1)CN(Cc1ccoc1)C2 (stereo unspecified) | 42.3
27 | CC[C@@H](c1ccccc1)n1c(C2CC2)n[nH]c1=O | 37.3
28 | O=C(c1cscn1)N1CCC2(CN(Cc3ccsc3)C2)C1 | 45.2
29 | Cc1ccc(SC2CCCC2)c(C(=O)NCCc2n[nH]c(=O)[nH]2)c1 | 49.9
30 | CC(C)c1nc2n(n1)CC(NCc1cc3ccccc3o1)CC2 (stereo unspecified) | 43.2
31 | CCOC1CCCN(C(=O)CCOc2ccc(C)cc2OC)C1 (stereo unspecified) | 8.59
32 | FC(F)(F)COCCN1CCOC(Cn2cccn2)C1 (stereo unspecified) | 40
33 | O=C(CN1C[C@@H]2CC[C@H]1CN(Cc1ccccn1)C2)Nc1ccccc1 | 43.7
34 | O=C(CN1CCCS1(=O)=O)Nc1ccc(OC2CCCC2)cc1 | -5.94
35 | CN(C)C(=O)CCS(=O)(=O)Cc1cc(Cl)c2c(c1)OCO2 | 44.3
36 | CC(=O)NCC1CCN(C(=O)c2c[nH]c3cc(Cl)ccc23)CC1 | 35.3
37 | c1cc(N2CCOCC(Cc3ccc4[nH]ccc4c3)C2)ncn1 (stereo unspecified) | 3.91
38 | CN1CCC(CN(C)S(=O)(=O)CC2CCCCC2)CC1 | 72.3
39 | Cc1cc(C(=O)NC2CCc3c(ccc(=O)n3CC(C)C)C2)no1 (stereo unspecified) | 2.7
40 | COC(=O)c1sccc1CN1CCN(C(=O)c2ccc(C)o2)CC1 | 30.9
41 | CCNc1ncc(CN2C[C@@H](C(=O)O)[C@H](C3CC3)C2)cn1 | 58.2
42 | CN(Cc1ccccc1)C(=O)CSc1ccc2c(c1)OCCO2 | 73.1
43 | Cc1ccc(CN2CCC3(CC2)CN(c2cnn(C)c2)C(=O)CO3)o1 | -2.17
44 | CN(C(=O)CCN1CCCC1=O)c1cc(C#N)c2ccccc2n1 | 31.2
45 | CC(=O)Nc1ccc2c(c1)CN(C(=O)c1ccco1)CC2 | 55.7
46 | CN(C)Cc1ccnc(NS(=O)(=O)Cc2cccc(F)c2)c1 | 27

Row | Structure (SMILES) | INHIBITION [%]
47 | c1cc(CNCc2ccc(-n3cncn3)nc2)cc(OC2CCCC2)c1 | 75.4
48 | COCCN1CCO[C@@H]2CN(C(=O)Cc3cccc(F)c3)CC[C@@H]2C1 | 10.5
49 | CCCc1noc(CNc2ccc(C(=O)N3CCCC3)cc2C)n1 | 12.7
50 | Cc1ccsc1C(=O)NCc1ccnc(N2CCN(C)CC2)c1 | 4.45
51 | Cc1ccnc(C2CN(Cc3cnn(-c4ccccc4C(=O)O)c3)C2)n1 | 14.5375
52 | CN(C)CC(=O)N1CCCC1c1cncc(Oc2ccc(F)cc2)n1 (stereo unspecified) | 53
53 | O=C(c1ccc(Cl)o1)N1CCCC1c1nnc2n1CCCCC2 (stereo unspecified) | 29.8
54 | COCC(C)NC(=O)CSc1ccc(F)c(Cl)c1 (stereo unspecified) | 46.1
55 | CCC[C@@H]1CN(Cc2ccccc2SC)C[C@H]1NC(C)=O | -7.53
56 | COC(=O)C1CN(Cc2ccn(-c3ccc(F)cc3)n2)CCO1 (stereo unspecified) | -173
57 | COc1cc(CNC(C)c2cccc(Cl)c2)cc(OC)c1OC (stereo unspecified) | 63.7
58 | COCc1noc(-c2ccc(N(C)Cc3cc(C)no3)nc2)n1 | 33.5
59 | Cc1cc(CC(C)NC(=O)COc2ccc(F)cc2F)[nH]n1 (stereo unspecified) | 40.6
60 | N#Cc1cccc(OCc2ccoc2C(=O)N2CCCCC2)c1 | -105
61 | c1cncc(-c2noc(CN3CCOC(Cn4cccn4)C3)n2)c1 (stereo unspecified) | 16.1
62 | N#Cc1ccc(CNc2cnn(CCN3CCOCC3)c2)cc1 | 24
63 | CCc1c(C(=O)NCC2CCS(=O)(=O)C2)cnn1-c1ccccc1 (stereo unspecified) | 4.71
64 | Cc1cc(C)n(CC2CN(CC(=O)NC3CCOCC3)CCO2)n1 (stereo unspecified) | 36.1
65 | CC(=O)Cc1c(C)nn(-c2cncc(N)c2)c1C | 11.5
66 | O=C(c1cc[nH]n1)N1CCC(c2cc(Nc3ccccn3)n[nH]2)CC1 | -3.31
67 | Cc1cnn(CCNCC(O)COc2ccc(Cl)cc2)c1 (stereo unspecified) | 45.8
68 | COCc1cncc2c1CCN(Cc1ccccn1)C2 | -13.2
69 | CO[C@H]1CCN(Cc2cccs2)[C@@H]2CN(Cc3ccncc3)C[C@H]12 | 61.3

Row | Structure (SMILES) | INHIBITION [%]
70 | Cc1nc(-c2ncc(C(=O)NCCNc3ncccc3C)c(O)n2)cs1 | 50.3
71 | CN(C)C(=O)CN1CCn2cc(Cn3cccn3)nc2C1 | 38.5
72 | Cc1cc(CN2CCN(c3ccc4nncn4n3)C(C)C2)no1 (stereo unspecified) | 59
73 | O=C(c1cccc(-c2ncc[nH]2)c1)N1CC[C@H](CO)[C@@H](O)C1 | -12.1
74 | CCc1cccc(N2CCC(NC(=O)c3ccoc3C)CC2)c1 | 70.8
75 | Cc1cnn(CC(C)Nc2nc(C)cc(N(C)C)n2)c1 (stereo unspecified) | 15.6
76 | CCc1nn(C)c(Cl)c1CN1C[C@@H](NC(=O)N(C)C)[C@H](C(C)C)C1 | 59.7
77 | O=C(Cc1c(F)cccc1Cl)N1CCC(Nc2cccnn2)CC1 | -8.225
78 | O=C(NCc1nncn1C1CC1)c1ccccc1Oc1cccnc1 | -18.3
79 | c1cc(-c2ccc3c(c2)C2(CCNCC2)CC3)ccn1 | 82.2
80 | COc1ccc(CCCNCc2c(C)nn(C)c2N(C)C)cc1OC | 45.7
81 | c1ccc2sc(CN3CCOC(Cn4cccn4)C3)nc2c1 (stereo unspecified) | 72.4
82 | CC(C)(C)c1nc(NS(=O)(=O)c2ccccc2F)no1 | 82.2
83 | CC(C)CNC(=O)C1=NOC2(CCN(Cc3ccc(C(C)C)cc3)C2)C1 (stereo unspecified) | 80.2
84 | COc1cccc(COCC(=O)N2CCCCCC2)c1 | -51.075
85 | COc1cccc(CNC(=O)c2nc3c(o2)CN(S(C)(=O)=O)C3)c1 | 52.6
86 | CN1CC(=O)N(c2ccsc2)CC12CCN(S(=O)(=O)c1ccccc1)C2 (stereo unspecified) | -41.4
87 | CC(C)N1CCN(C(=O)C(C)n2cncn2)CC1 (stereo unspecified) | 19.6
88 | Cc1ccc(CN(C)CC2(O)CCCN(C)C2)o1 (stereo unspecified) | -12.7
89 | CS(=O)(=O)NCCNCc1ccc(Br)s1 | -40.7
90 | CN(Cc1cccc(F)c1)C(=O)CN1CCOC(Cn2cccn2)C1 (stereo unspecified) | -14.8
91 | CCn1cnnc1C1CCN(C(=O)c2cc3c(s2)CCCC3)CC1 | 13.3
92 | COCC(=O)N(C)Cc1nc(N(C)C)ncc1-c1ccncc1 | -3.53

Row | Structure (SMILES) | INHIBITION [%]
93 | O=C(NCCn1nc2ccccn2c1=O)c1sccc1-c1ccccc1 | -20.53
94 | CCOc1ccc(Cl)cc1C1CCCN1 (stereo unspecified) | 18.2
95 | CC(=O)N1CCCC(c2ccc3sc(N)nc3n2)C1 (stereo unspecified) | 26.3
96 | Fc1ccc(OC2CCN(Cc3nnc(-c4ccco4)o3)CC2)cc1 | -53.1
97 | CC(C)c1nnc2n1CCN(CCC(=O)Nc1sccc1C#N)C2 | 5.7
98 | O=C(Cc1csc(-c2ccccn2)n1)NCCCN1CCCCCC1=O | 9.76
99 | CC(C)CC(=O)N(C)Cc1nc(C(F)(F)F)cs1 | 62.9
100 | COCCC(=O)N1CCC2(CCCN2Cc2cccc(Cl)c2)C1 (stereo unspecified) | 47.9
101 | O=C(CSc1ccccn1)NCc1ccc2c(c1)CCC(=O)N2 | 35
102 | Cc1ccc(CS(=O)(=O)CC(=O)NCCCOC(C)C)cc1 | 15.6
103 | CN(c1ncnc2ccccc12)C1CCCN(c2cccnn2)C1 (stereo unspecified) | 52
104 | CCN(CC)C(=O)c1ccc(-c2ccsc2)nc1C | -6.53
105 | CC1c2ncc(CNC(=O)C3CC3)n2CCN1Cc1ccsc1 (stereo unspecified) | -10.3
106 | CC(C)NC(=O)COc1ccc(-c2nc(C(C)C)no2)cc1 | 10.7
107 | Cc1ncc2c(n1)C1(CCN(C(=O)C(C)C)CC1)OCC2 | 3.89
108 | Cc1cccc(N2CCN(c3ccn4c(=O)[nH]nc4n3)CC2)c1C | 65.8
109 | CN(Cc1csc(-c2ccccc2)n1)Cc1ncccc1C(=O)O | 25.5
110 | Cc1ccc2c(n1)N(CC1CC1)CCN(Cc1cnn(C)c1)C2 | 55.4
111 | Cn1cc(NS(=O)(=O)CCOc2ccc(F)cc2)cn1 | -15.29
